The sample as a whole holds a higher share of hits than the screen did.
ST2 inh = inhibitors of human ST2 (IL1RL1) binding to IL-33. AlphaLISA ST2-Fc/biotin-IL-33 interaction, 1 h. AID 1259354. inhibition, % for hits at 17 µM. Q01638. hit rate 2.3% among 78,000; in the data active means inhibition above about 30%
Target sequence (Q01638 whole entry, looked up): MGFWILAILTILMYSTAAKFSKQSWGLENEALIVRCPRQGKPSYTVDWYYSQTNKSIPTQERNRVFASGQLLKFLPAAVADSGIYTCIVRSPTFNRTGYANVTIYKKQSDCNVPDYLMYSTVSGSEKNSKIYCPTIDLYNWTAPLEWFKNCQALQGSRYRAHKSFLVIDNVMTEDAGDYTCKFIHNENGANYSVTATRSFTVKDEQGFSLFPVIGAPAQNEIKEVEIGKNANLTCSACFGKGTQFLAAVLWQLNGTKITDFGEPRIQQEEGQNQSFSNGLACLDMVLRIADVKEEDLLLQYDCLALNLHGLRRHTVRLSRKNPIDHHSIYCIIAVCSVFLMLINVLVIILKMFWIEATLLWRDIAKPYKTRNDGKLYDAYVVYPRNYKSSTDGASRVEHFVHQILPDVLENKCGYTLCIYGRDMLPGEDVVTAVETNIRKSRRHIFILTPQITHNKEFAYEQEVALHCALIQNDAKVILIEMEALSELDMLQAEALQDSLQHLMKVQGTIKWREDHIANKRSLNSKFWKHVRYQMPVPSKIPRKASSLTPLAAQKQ
Of the large screens only hits and unclear results are named; the others gave an inactive call.

CCn1c(CC2CCN(C(=O)CCCN3CCCC3)CC2)nn(C)c1=O	none
O=C1C(=Cc2ccc3c(c2)OCO3)C(=O)c2ccccc21	none
CCOc1ccc(C2=C/C(=C\c3cccs3)C(=O)O2)cc1	ST2 inh 31.0%
Cc1c(CCNC(=O)CC2COCCN2)c2cccc3c2n1CCC3 (configuration not stated)	none
N#Cc1c(N)nc2c(c1-c1ccccc1Cl)CCCC2	none
COc1ccccc1C1C(C#N)=C(N)SC(N)=C1C#N	none
N#CSC(C#N)Cc1cccc(Cl)c1 (configuration not stated)	ST2 inh 34%
CCOc1ccc(-c2nc3s/c(=C\c4ccc(OC)cc4OC)c(=O)n3n2)cc1	none
Cc1nc(N2CCOCC2)nc(NC2CCCCC2)c1[N+](=O)[O-]	none
O=C(Nc1ccccc1)C(=O)N1CCCC(c2[nH]ncc2Cc2ccccc2)C1 (configuration not stated)	none
COCCNC(=O)Cn1c(=O)n(-c2cc(C)cc(C)c2)c(=O)c2sccc21	none
COc1ccccc1Nc1nc(-c2ccc(F)cc2)cs1	none
O=[N+]([O-])c1ccc(C2CNC(c3ccccc3)O2)cc1 (configuration not stated)	none
O=C(NCc1ccc(Cl)cc1)C(=O)Nc1ccc([N+](=O)[O-])cc1	none
CCc1ccc(C(=O)c2c[nH]c3ccc(C)cc3c2=O)cc1	none
CCc1ccc(OCCCC(=O)Nc2nc3ccc(S(C)(=O)=O)cc3s2)cc1	none
COc1ccc(NC(=O)N2CC[C@H]3CC(=O)N(CCN4CCNC4=O)CC[C@H]3C2)cc1	ST2 inh 53%
O=c1/c(=C/c2cccnc2)sc2n1CN(c1cccc(C(F)(F)F)c1)CN=2	none
N#C/C(=C\c1ccc(Br)cc1)c1nc(C2CC2)cs1	ST2 inh 49%
COc1ccccc1/C=C/C1=NC(=C\c2ccc(C(C)C)cc2)/C(=O)O1	ST2 inh 45%
Cc1ccc(N2CN=c3s/c(=C\c4cccnc4)c(=O)n3C2)cc1	ST2 inh 30%
COC(=O)C1=C(NC(=O)c2cc(Cl)ccc2Cl)CCS1	none
Cc1cccc(CN2CCCC(CNS(=O)(=O)c3cccc4cccnc34)C2)n1 (configuration not stated)	none
CCOc1ccc2c(=O)c(-c3ccc(F)cc3)c(C)oc2c1	none
C=CCn1c(-c2ccccc2)csc1=Nc1cccc([N+](=O)[O-])c1	ST2 inh 59.0%
COc1ccc(OC)c(NS(=O)(=O)c2ccc(NS(=O)(=O)c3ccc(F)cc3)cc2)c1	none
CCOC(=O)c1ccc(Nc2ncnc3c2cnn3-c2ccc(Cl)cc2)cc1	none
COc1ccc2nc(N=C(N)N)nc(C)c2c1	none
O=C1C2C(c3ccc(Cl)cc3)OC3(C(=O)c4ccccc4C3=O)C2C(=O)N1c1ccc(F)cc1 (configuration not stated)	none
COc1ccc(N2CCN(c3ccc([N+](=O)[O-])c4cccnc34)CC2)c([N+](=O)[O-])c1	ST2 inh 55%
N#CC1=C(N)n2c(s/c(=C\c3ccco3)c2=O)=C(C#N)C1c1ccco1 (configuration not stated)	ST2 inh 37%
COc1ccc(N2C(=O)c3cccnc3C2=O)c(OC)c1	none
CCS(=O)(=O)N1CCN(c2c(Cl)cccc2[N+](=O)[O-])CC1	none
Cc1ccc(NC2=CC(=NS(=O)(=O)c3ccc(F)cc3)c3ccccc3C2=O)cc1	ST2 inh 69.0%
Cc1cc(N(C)C)nc(N2CCN(S(=O)(=O)c3cccc(F)c3)CC2)n1	none
CCCC1(C2CCNCC2)NC(=O)N(CCn2ccnc2CC)C1=O (configuration not stated)	none
CCOc1ccccc1OCCOc1ccccc1C=O	none
Cc1nonc1OCCNC(C)C(=O)NC1CCCC1 (configuration not stated)	none
CCc1nccn1CCC(=O)N1CCC2(CCCN(CC3CCC3)C2=O)C1 (configuration not stated)	none
NC(=Nc1nc2ccccc2o1)NC(=O)c1ccccc1Br	none
Clc1cccc(CN2CCCCCC2)c1	none
CCn1nc(CO)c2c1CCN(c1nccc(C3CCCC3)n1)C2	none
COc1ccc(CCNC(=O)c2ccc(Cn3c(=O)[nH]c4ccsc4c3=O)cc2)cc1OC	none
CC1(C)C(=O)OC(c2ccccc2[N+](=O)[O-])C(C)(C)C1=O (configuration not stated)	none
O=[N+]([O-])c1ccc2nn(-c3ccccc3)nc2c1	none
CC(C)(C)c1ccc(C(=O)Nc2ccc(S(=O)(=O)N3CCCC3)cc2)cc1	none
COc1ccc(C2=NN(C(=O)CCC(=O)O)C(c3cc4ccc(C)cc4nc3Cl)C2)cc1 (configuration not stated)	none
CC1=C(C(=O)Nc2ccc(C)cc2C)C(c2ccc(C)cc2)n2nc(C(F)(F)F)nc2N1 (configuration not stated)	none
CCOC(=O)C1C(=O)C=C(c2cccs2)CC1c1cccc(F)c1 (configuration not stated)	ST2 inh 47.0%
COc1ccc(OC)c(NS(=O)(=O)c2ccc(NS(=O)(=O)c3ccc(C)cc3)cc2)c1	none
O=C([C@@H]1C[C@@H](O)[C@H](O)[C@@H]2NC(=S)N(c3ccc4c(c3)OCO4)[C@@H]21)N1CCCCC1	none
CC(C)COC(=O)c1ccc(NC2=NS(=O)(=O)c3ccccc32)cc1	none
CC(Oc1ccc(C=C2C(=O)c3ccccc3C2=O)cc1)C(=O)O (configuration not stated)	none
Cc1nnc(-c2ccccc2-c2cccc(CN3CCOCC3)c2)o1	none
COc1ccc2oc(=Nc3ccccc3F)c(C(=O)NC(C)=O)cc2c1	none
O=C(CCCCN1Cc2ccccc2C1=O)NC1CCc2ccccc21 (configuration not stated)	none
Cc1ccc(C2OC(=O)c3ccccc32)cc1Cl (configuration not stated)	none
CCCCc1cc(C[C@H]2CNCC[C@H]2CC(=O)N2CCN(C(C)=O)CC2)no1	ST2 inh 43%
Cc1ccc(S(=O)(=O)Nc2ccc(NC(=O)c3ccc(F)cc3)cc2)cc1	none
Fc1ccc(Nc2nc(-c3ccc(Cl)cc3)cs2)cc1	none
CC(=O)Nc1ccc(Cl)c(C(=O)N2CC=C(c3ccc(F)cc3)CC2)c1	none
Cc1ccc(-n2nc3ccc(NC(=O)c4ccccc4F)cc3n2)cc1	none
CSc1nc2ccc3nc(NC(C)=O)sc3c2s1	none
O=C(Nc1ccc(F)cc1F)c1cccc(Cl)c1Cl	none
O=C(CSc1nc2c(sc3ccccc32)c(=O)n1CCO)NCCc1ccccc1	none
C=CCN1C(=O)NC(=O)/C(=C/c2ccc(OCc3ccccc3F)cc2)C1=O	none
O=C(CSc1ncnc2ccccc12)N1CCCCC1	none
COC(=O)c1cc2n(n1)CCN(C(=O)CC(=O)Nc1ccc(C)cc1)C2	none
COc1ccc(N2CCN(Cc3cc(OC)c(O)c([N+](=O)[O-])c3)CC2)cc1	none
CCN1C(=O)C(C(=O)c2ccccc2)C2CC1(C)Oc1ccccc12 (configuration not stated)	none
COc1ccc(C2=NN(CN3C(=O)C(=O)c4ccccc43)C(c3ccc(C)cc3)C2)cc1 (configuration not stated)	ST2 inh 43%
Cc1ccc(Oc2ccc(C(F)(F)F)cc2NC(=O)c2cccnc2)cc1	none
CN(CCCC(=O)O)c1nc(-c2cccc([N+](=O)[O-])c2)cs1	none
CCN(CCN(C)C)Cc1ccc(OC)cc1	none
COc1ccc(/C=C2/C=C(c3ccc(C)cc3)OC2=O)cc1OC	ST2 inh 32.0%
COCC1CCCN(C(=O)c2ccc(-c3cc(Cl)ccc3Cl)nc2)C1 (configuration not stated)	none
O=C(CCS(=O)(=O)c1ccc(Br)s1)NCCc1ccc(Cl)cc1	none
CCCC(=O)Nc1sc2c(c1C(=O)OCC)CCC(C)C2 (configuration not stated)	none
COc1ccc(C2=Cc3cc(OC)c(OC)cc3/C(=C/c3ccccc3)O2)cc1	none
Cc1ccc(C)c(S(=O)(=O)N2CCN(c3nc(C)cc(Nc4ccccc4)n3)CC2)c1	none
O=C(c1cccc(F)c1)N1CCN(c2ccc(Cl)cc2)CC1	none

Screening data deposited in PubChem BioAssay by Paczesny and Yang Labs, IUPUI and University of Michigan.
